The campaign covered roughly 360,000 compounds. About 9,100 (2.5%) were called active. About 4% were inconclusive and are not listed. No stated cut-off is given here; in the data, active means max response below about -50%; inconclusive means no clear call, values can overlap the other calls; inactive means above that. Only a selection was taken, and actives are over-represented in it overall.
On the % scale 0 is the no-effect control and ±100 the full control effect.

Chain of D(3) dopamine receptor (Homo sapiens) (P35462 whole entry, looked up): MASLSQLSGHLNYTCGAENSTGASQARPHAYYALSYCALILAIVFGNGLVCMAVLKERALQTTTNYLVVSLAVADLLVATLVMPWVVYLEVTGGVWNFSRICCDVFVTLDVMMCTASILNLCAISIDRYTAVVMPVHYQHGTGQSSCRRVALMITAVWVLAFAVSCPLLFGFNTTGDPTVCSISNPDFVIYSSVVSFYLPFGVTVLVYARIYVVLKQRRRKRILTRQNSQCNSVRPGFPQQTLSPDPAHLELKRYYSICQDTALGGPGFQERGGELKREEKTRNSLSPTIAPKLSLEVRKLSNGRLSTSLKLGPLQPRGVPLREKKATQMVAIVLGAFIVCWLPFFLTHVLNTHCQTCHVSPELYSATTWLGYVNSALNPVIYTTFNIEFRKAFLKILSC

This experiment has as its target D(3) dopamine receptor (Homo sapiens) (UniProt P35462). Briefly: qHTS of D3 Dopamine Receptor Antagonist: qHTS. The conditions noted are these: D3R cells, DiscoveRx beta-arrestin luminescence, antagonist mode; hits give low values. The text has this: D3 DARs represent a very important target for the treatment of several neuropsychiatric disorders. Indeed, one of the most promising therapeutic applications for the D3 DAR is in the area of addiction and related disorders. […] These findings have been observed with a number of addictive substances including cocaine, amphetamine, nicotine, and alcohol. […] Antagonism of the D3 DAR may also be therapeutic in the treatment of schizophrenia or psychosis. […] Since the D3 DAR is expressed in areas of the CNS associated with the control of mood and emotion, it has been hypothesized that selective antagonism of the D3 DAR may be effective in treating psychosis without inducing the motor side effects typically seen with D2 DAR antagonists.
This part of the project aims to discover novel antagonist.
NIH Chemical Genomics Center [NCGC]
NIH Molecular Libraries Probe Centers Network [MLPCN]
Assay Submitter (PI): David Sibley, NINDS
Freshly passaged cells are plated in 1536 well white, solid bottom plates at a density of 1500 cells/well in 3microl of complete media. After an overnight incubation at 37 degrees C in 5% CO2, cells are loaded with 23nl of test compound from the compound library (as well as dopamine controls) using a 1536 pintool and incubated at 37 degrees C for 90 minutes. Two microliters of DiscoveRx reagent is then added to all cells, and they are incubated for an additional 30 - 60 minutes at room temperature. Following incubation, luminescence is measured on a ViewLux CCD-based luminometer reader using a 20 sec exposure time.
On to `COc1ccccc1-c1cc(NC(C)=O)c2ncc(-c3ccc(F)cc3)n2c1`, for which the max response, negative = inhibition is 0% (inactive). As to `COc1cccc(CC2(CO)CCN(Cc3cnc(-c4cccc(C)c4)nc3)CC2)c1`, the max response, negative = inhibition was 33.5% (inactive). Then `CCN(CC)CCCNC(=O)c1cc2c(=O)[nH]c3ccc(C)cc3c2s1`, with -89.2% (active); and `O=C(CCS(=O)(=O)c1cccc2nsnc12)N1CCN(c2ccccc2F)CC1`, with 1.65% (inactive). Then `CCC(=O)c1ccc(OCC(O)CN2C(=O)NC(C)(C)C2=O)cc1` (stereo not drawn), with 0% (inactive); and `Cc1cc(C)cc(NC(=O)C2CCCN2S(=O)(=O)c2cccc3cccnc23)c1` (stereo not drawn), with -1.4% (inactive). Then `CCc1ccc(-c2nn(-c3ccccc3)cc2CSC(=N)N)cc1`, with 6.38% (inactive). Take `O=C(CSc1ccc(-c2ccccc2)nn1)NCC1CCCO1` (stereo not drawn): the max response, negative = inhibition was -1.73% (inactive). Then `Cc1ccc([C@H]2C[C@H](O)[C@@H](n3cc(COC(=O)c4ccccc4)nn3)CN2CC2CCCCC2)cc1`, with 1.62% (inactive). In the case of `Cc1cccc(OCC(O)CN2CCN(S(=O)(=O)c3ccc(C)cc3C)CC2)c1` (stereo not drawn), the max response, negative = inhibition was -9.79% (inactive). The result for `COc1cc(OC)cc(C2=Cc3ccccc3C(CC(=O)c3ccco3)N2c2ccc(-c3cnc(OC)nc3)cc2)c1` (stereo not drawn) reads 41.4% (inactive). The result for `CC1(C)CC(=O)C=C(c2ccc(COC(=O)c3cc(F)cc(F)c3)cc2)C1=O` reads -13.6% (inactive); that for `Cc1ccc(NC(=S)N(CCCN2CCCC2)Cc2cccn2Cc2ccc(Cl)cc2)cc1`, -19% (inactive); that for `CCOc1ccc(CCNC(=O)COC(=O)c2ccc(C)c(S(=O)(=O)N3CCOCC3)c2)cc1OCC`, -5.11% (inactive). As to `CCOC(=O)N1CCN(C(=O)c2ccccc2N(Cc2ccccc2)S(=O)(=O)c2ccc(OC)cc2)CC1`, the max response, negative = inhibition was -17.6% (inactive).

As for `CN(C)C(CNC(=O)Cc1ccc([N+](=O)[O-])cc1)c1ccccc1` (stereo not drawn), the max response, negative = inhibition was -19% (inactive). As for `COc1ccc(/C=N/NC(=O)Nc2ccc3nsnc3c2)c(OC)c1`, the max response, negative = inhibition was -16.9% (inactive). For the molecule `CCn1c(-c2ccncc2)n[nH]c1=S`, the max response, negative = inhibition was 0.921% (inactive). Regarding `COc1ccc(S(=O)(=O)N2CCCCC2c2cc(C(=O)NCc3ccc(F)cc3)no2)cc1` (stereo not drawn), the max response, negative = inhibition was 8.77% (inactive). Take `Cc1cccc(N2C(=O)N3[C@H](c4ccc(F)cc4)[C@@H]4C(=O)N(C5CCCCC5)C(=O)[C@@H]4[C@]3(Cc3ccccc3)C2=O)c1`: the max response, negative = inhibition is -58.6% (active). Consider `Cc1cccc(C)c1NC(=O)C(c1ccc(C(F)(F)F)cc1)n1c(=O)c(-c2ccco2)nc2ccccc21` (stereo not drawn), for which the max response, negative = inhibition was -12.7% (inactive).

As to `CC(=O)Nc1cccc(NC(=O)c2ccc3c(c2)CCN3S(C)(=O)=O)c1`, the max response, negative = inhibition is -9.74% (inactive). Then `COc1ccc(CCNS(=O)(=O)c2cccc([N+](=O)[O-])c2)cc1`, with -20.3% (inactive). Then `COC(=O)[C@]12CCCCC=C1N(Cc1ccc(Cl)cc1Cl)C(=O)[C@H](CC(=O)NCc1cccc3ccccc13)C2`, with -15.1% (inactive); and `COCCNc1nc(N)c([N+](=O)[O-])c(N2CCCCCC2)n1`, with 16.7% (inactive); and `CCN1CCN(C(=O)c2ccccc2N(C)S(=O)(=O)c2ccc(C)cc2)CC1`, with -77.3% (active). The result for `CCCc1nc2c3ccccc3ccn2c1Cc1ccccc1C(F)(F)F` reads -26.6% (inactive).

For `COc1ccc(CN2CN(C(C)C)CSC2=S)cc1`, the max response, negative = inhibition is -12.9% (inactive).

Consider `O=[N+]([O-])c1ccc(N(CCO)Cc2ccccc2)c([N+](=O)[O-])c1`, for which the max response, negative = inhibition was 5.91% (inactive). In the case of `CCc1nc(NCCO)c(C#N)c2c1CCCC2`, the max response, negative = inhibition is -13.6% (inactive). Then `COc1ccc(C(=O)O)cc1S(=O)(=O)NC1CCN(Cc2ccccc2)CC1`, with 8.04% (inactive); and `COc1ccc(CCNC(=O)COC(=O)/C=C/c2cccs2)cc1OC`, with -11.9% (inactive); and `Cc1ccc(NC(=O)CCN2CCc3ccccc3C2)cc1`, with -94.8% (active).

Consider `Clc1ccc(-c2cccc3nccn23)cc1`, for which the max response, negative = inhibition was 0% (inactive). For the molecule `O[C@H]1CN(Cc2cccs2)[C@@H](c2ccc(Cl)cc2)C[C@@H]1n1cc(C2CC2)nn1`, the max response, negative = inhibition was 8.97% (inactive). The result for `O=C(Nc1ccc(F)cc1F)N1CCCN(CCOc2ccccc2)CC1` reads -70.2% (active); that for `CCN1C(=NCc2ccc(OC)cc2)N[C@@H](CCc2ccccc2)[C@H](C(=O)NCc2ccc(OC)cc2)[C@H]1C`, 4.01% (inactive). The result for `CN(C)CCOc1ccc(Cl)cc1C(C)(C)C` reads -51.2% (active).

Consider `CCc1ccc(N(CC)c2ncnc3nc[nH]c23)cc1`, for which the max response, negative = inhibition was -11.5% (inactive). Then `O=C(CN1CCC(O)(c2ccccc2)CC1)Nc1ccc2c(c1)OCCO2`, with -57.9% (active); and `NC(=S)NN=Cc1ccc(OC(=O)COc2cc(Cl)c(Cl)cc2Cl)cn1`, with 0.559% (inactive); and `COc1ccc(NC(=O)CCCOc2ccc(C(C)=O)cc2)cc1S(=O)(=O)N1CCCCC1`, with -5.42% (inactive). As to `COc1ccccc1C(=O)NCCC(=O)NC1=NCCS1`, the max response, negative = inhibition was 0% (inactive). Then `CCCOc1ccc(Cn2c(O)cc(=O)[nH]c2=O)cc1`, with -8.86% (inactive); and `O=C(NCCCN1CCOCC1)c1cc(-c2ccc(Cl)cc2)on1`, with 4.36% (inactive); and `CN(CC#CCC(c1ccccc1)c1ccccc1)C(C)(C)C`, with -61.6% (active). The result for `Cc1ccccc1CN1CCN(C(=O)c2cccc(F)c2)CC1` reads -63.6% (active). Then `CC(C)C[C@@H](COCc1ccc(Cl)cc1)N1CCN(C(=O)c2ccc(Cl)cc2Cl)CCC1=O`, with 11.5% (inactive); and `N#Cc1cccc(NC(=O)C2CCCN(C(=O)c3ccc(Cl)cc3)C2)c1` (stereo not drawn), with 0.782% (inactive).

`CCCCn1nnnc1C1(C)CCC(=O)N1Cc1ccc(OC)c(OC)c1` (stereo not drawn): the max response, negative = inhibition is 27.1% (inactive). Then `CC1=CC(=C(C#N)c2nc3ccccc3s2)C=C(C)N1c1ccc(F)cc1F`, with -51.3% (active); and `CCc1nc2c(OCCOc3ccccc3)cccn2c1N(C=O)Cc1ccc(OC)cc1`, with 12.7% (inactive).

Take `C=C1C(=O)OC2C1CCC(C)=CCCC1(C)OC21` (stereo not drawn): the max response, negative = inhibition was -90% (active). Then `CCCCCn1nnnc1C1c2ccccc2C(=O)N1Cc1ccco1` (stereo not drawn), with -21.5% (inactive); and `CS(=O)(=O)N1CCCCC1c1cc(C(=O)NCc2ccccc2)no1` (stereo not drawn), with 13.9% (inactive); and `CN(c1ccccc1)S(=O)(=O)c1ccc(C(=O)NCc2cccnc2)cc1`, with -14.9% (inactive).

For the molecule `Cn1c(-c2ccc(F)cc2)cnc1SCC(=O)NNC(=O)Cc1ccccc1`, the max response, negative = inhibition was -14.6% (inactive). Then `CC(C)(C)CC(=O)Nc1nc(C(N)Cc2ccc(C(F)(F)F)cc2)cs1` (stereo not drawn), with 0% (inactive). The result for `COCCCNC(=O)c1ccc(-c2c(C)noc2C)c2ccoc12` reads 0% (inactive); that for `CCOc1ccc(CN2CCN(Cc3c[nH]c4ccccc34)CC2)cc1`, -60% (active). As to `O=C(NC(=O)N1CCOCC1)c1ccccc1`, the max response, negative = inhibition is 160% (inactive). Then `Cc1ccc(S(=O)(=O)n2nc(OC(=O)C(C)(C)C)cc2N)cc1`, with -4.07% (inactive); and `COc1ccc(CCNC(=O)Nc2ccc3c(c2)c(=O)n(C)n3C)cc1OC`, with 6.66% (inactive); and `CC(C)CCNC(=O)c1[nH]c(C(F)(F)F)nc1-c1ccccc1`, with 0% (inactive). Then `CC(CC(=O)O)C(=O)c1ccc(Cl)c([N+](=O)[O-])c1` (stereo not drawn), with 7.05% (inactive). Then `O=C(CN1CCN(C(=O)c2cccc(F)c2)CC1)Nc1ccccc1F`, with 137% (inactive); and `CCOc1ccc(NS(=O)(=O)c2ccc(C(=O)NC3CCN(Cc4ccccc4)CC3)cc2)cc1`, with -68.8% (active); and `O=C(Nc1ccc(F)cc1)C(CCc1ccccc1)N1CCN(CC(=O)N2CCCC2)CC1` (stereo not drawn), with -21.4% (inactive). For the molecule `Cc1ccc(C(=O)NC2CC(C)(C)NC(C)(C)C2)c(C)c1`, the max response, negative = inhibition was 39.4% (inactive).

With `CN(C)C(CNC(=O)c1cccc(S(=O)(=O)N2CCc3ccccc3C2)c1)c1ccccc1` (stereo not drawn), the max response, negative = inhibition was -80.6% (active). For `CCCC(=O)C1CCN(Cc2ccccc2)CC1`, the max response, negative = inhibition was -29.3% (inactive).

In the case of `Cc1sc2ncnc(SCC(=O)NC3CCS(=O)(=O)C3)c2c1C` (stereo not drawn), the max response, negative = inhibition is -20.5% (inactive). The result for `O=C(Nc1ccc(OCCO)cc1)c1csc([C@H]2C[C@H](O)[C@@H](CO)O2)n1` reads -7.51% (inactive). As for `N#Cc1cccc(NC(=O)CN2CCCCCC2)c1`, the max response, negative = inhibition was -64.8% (active).

As to `OC[C@@H]1CN(Cc2ccc(F)cc2)C[C@H](n2cnc3c(NC4CCCC4)ncnc32)O1`, the max response, negative = inhibition is 4.42% (inactive). As to `COC(=O)c1ccc(CN2CCC(CO)(Cc3ccc(OC)cc3)CC2)cc1`, the max response, negative = inhibition was -62.3% (active).

Regarding `CNc1cncc(-c2ccc(NS(C)(=O)=O)cc2)n1`, the max response, negative = inhibition is -5.71% (inactive). Then `COc1ccc(Cl)cc1NC(=O)CN(C)C(=O)c1cn(-c2ccccc2)nc1-c1cccs1`, with 0.189% (inactive); and `CCOC(=O)[C@]12CCC=C1N(Cc1cccc3ccccc13)C(=O)[C@H](CC(=O)NCc1cccc(C(F)(F)F)c1)C2`, with 7.1% (inactive).

Take `Cc1ccc(-c2cnc(C(O)c3cc(Cl)cc(Cl)c3)[nH]2)cc1` (stereo not drawn): the max response, negative = inhibition was 17.6% (inactive). Regarding `Cc1ccc(S(=O)(=O)N2CCCCC2)cc1NC(=O)CCNC(=O)c1ccccc1Cl`, the max response, negative = inhibition is 25.5% (inactive). Then `COc1ccc(C2OC(CCc3ccccc3)Cc3[nH]c(=S)[nH]c(=O)c32)cc1` (stereo not drawn), with 0% (inactive); and `COc1cc(Cn2c3ccc(NC(=O)CC(C)c4ccccc4)cc3c(=O)n2C)ccc1F` (stereo not drawn), with 0% (inactive). The result for `COCCNC(=O)C1(C)CCCN(Cc2cccc(F)c2)C1` (stereo not drawn) reads -6.58% (inactive). Then `CN(C)CCCn1c(=O)n(Cc2ccccc2)c(=O)c2c3c(sc21)CCCCC3`, with -52.1% (active); and `COCc1cccc(-c2csc(C(O)c3ccc(F)cc3)n2)c1` (stereo not drawn), with 0% (inactive). Regarding `Cc1c(C(=O)NCc2ccc(C#N)cc2)sc(=O)n1Cc1ccc(C(=O)N(C)C)cc1`, the max response, negative = inhibition was 16.1% (inactive).

Consider `Cc1ccc(CN2CCN(Cc3ccc4ncccc4c3)CC2CCO)cc1` (stereo not drawn), for which the max response, negative = inhibition was -16% (inactive).
